Screens from PubChem BioAssay.
A selection: hits, their analogues and other compounds. The true share with any hit is near 3.1%.
LEDGF integ inh: blocks HIV-1 LEDGF/p75-dependent DNA integration | actives 0.64% (n = 370,000) | AID 743269 | inhibition, % at 3.7 µM | TR-FRET IN-LEDGF/p75 DNA integration, Eu/Cy5;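 active = inhibition above the screen-wide mean plus 3 SD, cut at about 13% in these data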;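 note: signal is the Cy5 over europium emission ratio at 671 and 618 nm; 0% = plate median of compound wells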
proKLK7 act: activators of human kallikrein-7 zymogen. purified proKLK7, EDANS-DABCYL substrate fluorescence; 100% is mature enzyme control, 0% vehicle. activation, % at 7 µM. actives 0.9% (n = 370,000);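 active = activation above the mean of all tested compounds plus 3 SD, computed per campaign excluding outliers beyond control limits, cut at about 13% in these data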
Rin1-Abl PPI inh: inhibitors of human Rin1-Abl protein interaction; P00519+Q13671; inhibition, % at 7.35 µM; actives 0.4% (n = 360,000); TR-FRET Rin1/Abl binding, biochemical; in the data active = inhibition above about 5%, passing the limit was not always enough
MBD2 DNA inh: MBD2-methylated oligo binding inhibition | Q9UBB5 | TR-FRET, MBD2 binding to methylated oligonucleotide | inhibition, % at 4.4 µM | actives 0.31% (n = 370,000); in the data active = inhibition above about 13%
UHRF1 binding: UHRF1 methyl-DNA binding inhibition. actives 0.75% (n = 370,000). UHRF1 binding to methylated oligo, TR-FRET. AID 687016. inhibition, % at 4.4 µM; in the data active = inhibition above about 21%;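 note: UHRF1 SRA domain binding a hemimethylated CpG hairpin DNA probe; 0% = median of test compound wells and 100% = reference inhibitor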
Neddyl block: inhibitors of human cullin neddylation; P61081+Q13564; TR-FRET cullin neddylation, biochemical; calls only at 25 µM; actives 0.58% (n = 360,000); in the data active = inhibition above about 36%
proKLK7 act conf: proKLK7 activation, confirmation. AID 686949. purified proKLK7, EDANS-DABCYL substrate fluorescence; scaled: vehicle 0, mature enzyme 100. actives 68% (n = 3,200). activation, % at 7 µM. shares compounds with proKLK7 act;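 active = activation, as change over the incubation, above the mean of all tested compounds plus 3 SD, cut at about 13% in these data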
EDANS-DABCYL int: optically interferes with EDANS-DABCYL signal, flagging KLK7 hits; AID 686952; shares compounds with proKLK7 act; actives 80% (n = 3,200); activation, % at 7 µM; EDANS-DABCYL substrate fluorescence interference, no enzyme, 4 h; solvent 0%, active enzyme control 100%;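 active = activation above the all-compound mean plus 3 SD, ignoring values outside control-based bounds, cut at about 4.8% in these data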;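 note: value is the 4 h activation minus the activation read at time zero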
K7 EDANS ctr: optically interferes with EDANS-DABCYL fluorescence, kallikrein-7 activator counter-screen; shares compounds with proKLK7 act; EC50, µM; AID 720493; actives 20% (n = 250); EDANS-DABCYL peptide fluorescence interference, no enzyme;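 active = compounds that raise the fluorescence signal in this interference counterscreen, with EC50 at or below 10 µM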;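 note: intact quenched peptide substrate alone read at 355 nm excitation and 520 nm emission; signal is fluorescence gain from T0 to T4 after four hours at room temperature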
Active calls of the source: *; i = inactive; / = not tested or not shown.

SMILES | LEDGF integ inh | proKLK7 act | Rin1-Abl PPI inh | MBD2 DNA inh | UHRF1 binding | Neddyl block | proKLK7 act conf | EDANS-DABCYL int | others
Nc1nn2cc(-c3ccccc3)nc2c2ccccc12 | -1 | 66* | 4 | -1 | 0 | / | 55* | 53*
Cn1c(=O)c2c(-c3ccccc3)n(-n3cnnc3)cc2n(C)c1=O | 0 | 14* | 0 | 3 | 0 | i | 1 | 6.8*
O=C(NCc1ccco1)c1cccc(-c2cncc3nccn23)c1 | -2 | 16* | 1 | 3 | -3 | / | 20* | 19*
Cc1ccc2nc(NC(=O)c3ccco3)sc2c1 | -2 | 0 | -3 | 7 | -3 | i | / | /
COc1ccc(OC)c(/C=N/NC2=NS(=O)(=O)c3ccccc32)c1 | 3 | 51* | 1 | -1 | 1 | i | 52* | 46*
COc1ccc(OC)c(/C=N/NC(=O)c2ccc(=O)[nH]n2)c1 | 2 | 16* | -1 | -5 | -2 | i | 17* | 20*
Cc1nn(CCO)c2nc(-c3cccs3)cc(C(F)(F)F)c12 | -5 | 7 | -1 | 6 | 5 | / | / | /
Nc1c(C(=O)NCCN2CCOCC2)c2nc3ccccc3nc2n1-c1cccc(F)c1 | -1 | 30* | -4 | -5 | -4 | / | -71 | -73
CN(C)c1nc(C(F)(F)F)cc(=O)[nH]1 | 3 | 0 | -3 | -2 | -1 | i | / | /
Cc1nnc(SCC(=O)NNC(=O)COc2ccc(Cl)cc2)n1C | 2 | 0 | 0 | 1 | -1 | i | / | /
O=C1NC(=O)C2(N1)C(=O)c1cccc3cccc2c13 (configuration not stated) | 1 | 4 | -6 | -21 | -57 | i | / | /
COc1ccc(OC)c(/C=N/NC(=O)c2cc[n+](Cc3ccccc3)cc2)c1 | 3 | 45* | -2 | -6 | -8 | i | 79* | 81*
CCN(CC)C(=O)[C@H]1C[C@H](CC(=O)NCc2ccc(OC)c(OC)c2)C(=O)N2CCc3c([nH]c4cc(-c5ccco5)ccc34)[C@]12C | 1 | 141* | -1 | 1 | 1 | / | 68* | 76*
COc1cc(OC)c2c(=O)c3c(C(=O)O)c(O)ccc3oc2c1 | 4 | 4 | / | -1 | -7 | / | / | /
CC(C)CN1C(=O)c2ccc(NC(=O)c3cccs3)cc2C1=O | -4 | 13* | 4 | 2 | 2 | / | -15 | -14
CCN(C)C1CN(Cc2cn(Cc3ccc(F)cc3)nn2)S(=O)(=O)C1 (configuration not stated) | 4 | 0 | / | -2 | 1 | i | / | /
COc1cccc2c1cc1c(=O)n(CC(=O)NCCCN3CCN(C)CC3)nc(C)n12 | 3 | 60* | -4 | -9 | -10 | / | 83* | 76*
Cc1ccc(C2NC(=O)c3ccccc3N2)c(C)c1 (configuration not stated) | -6 | 32* | 4 | 11 | 2 | / | 29* | 26*
C=C(C)Cn1c2ccc(NC(=O)CCc3cccnc3)cc2c(=O)n1C | 1 | 21* | 2 | -2 | 0 | / | 23* | 26*
C#CCOCCOCCOCCNc1nc(N2CCOCC2)nc(N2CCN(C(=O)[C@H](CCC(=O)O)n3cc(C(N)[C@H](C)CC)nn3)CC2)n1 (some centres not stated) | -5 | 0 | 4 | 1 | 2 | i | / | /
Cc1cc(=O)oc2c3c(cc(OCC(=O)NC4CC4)c12)OC(C)(C)CC3 | 0 | 15* | -3 | 3 | -2 | / | 22* | 27*
N#Cc1cccc(NC(=O)OC2CCC23CCC(c2ccccc2)CC3)c1 (configuration not stated) | 0 | 0 | / | -1 | -2 | / | / | /
O=C(O)/C=C\c1cc2c(cc1[N+](=O)[O-])OCO2 | 1 | 1 | 4 | 4 | -2 | i | / | /
